# The full data set covers some 6,500 targets. This sample favours those with a hit. About 2% of all pairs of compound and target were hits. Values without a mark were called inactive.
# Compound: COC(=O)C#Cc1ccccc1 [methyl 3-phenylpropiolate]
# Experiment: log2 ratio of iodoacetamide-alkyne labeling of the cysteine site, DMSO over compound (competition); higher = stronger covalent engagement of the cysteine by the compound, active = 1 or more
# Conditions: 500 µM; treatment time 1 h; system: HEK293T cell lysate
# Procedure, shortened: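 HEK293T lysate at 2 mg/mL was treated with vehicle or electrophile (500 µM) for 1 h at ambient temperature, then labelled with iodoacetamide alkyne (1 h), clicked to sCIP-TMT reagents, pooled, digested with trypsin overnight at 37 °C, enriched on streptavidin and eluted with acid. Peptides were analysed by Orbitrap Eclipse LC-MS/MS with FAIMS and quantified in FragPipe, using duplicate channels and three replicates, with cysteines quantified in only one replicate excluded. The log2 competition ratio for each cysteine is the mean control-channel reporter intensity divided by the mean compound-channel reporter intensity.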
# UniProt P53041, sequence (P53041 whole entry, looked up): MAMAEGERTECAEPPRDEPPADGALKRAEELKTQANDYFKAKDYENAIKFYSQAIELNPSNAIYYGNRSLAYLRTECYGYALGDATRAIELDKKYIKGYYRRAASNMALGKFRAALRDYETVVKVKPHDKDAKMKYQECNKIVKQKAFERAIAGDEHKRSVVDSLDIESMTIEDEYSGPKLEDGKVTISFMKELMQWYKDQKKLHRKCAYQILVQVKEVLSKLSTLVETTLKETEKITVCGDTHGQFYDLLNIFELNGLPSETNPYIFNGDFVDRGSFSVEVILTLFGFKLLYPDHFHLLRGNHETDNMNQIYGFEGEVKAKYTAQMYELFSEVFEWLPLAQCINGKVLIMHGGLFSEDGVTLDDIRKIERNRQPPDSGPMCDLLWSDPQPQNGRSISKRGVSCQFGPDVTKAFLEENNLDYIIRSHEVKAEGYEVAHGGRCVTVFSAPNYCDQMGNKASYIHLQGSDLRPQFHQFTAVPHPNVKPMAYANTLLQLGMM
# UniProt Q15417, sequence (Q15417 whole entry, looked up): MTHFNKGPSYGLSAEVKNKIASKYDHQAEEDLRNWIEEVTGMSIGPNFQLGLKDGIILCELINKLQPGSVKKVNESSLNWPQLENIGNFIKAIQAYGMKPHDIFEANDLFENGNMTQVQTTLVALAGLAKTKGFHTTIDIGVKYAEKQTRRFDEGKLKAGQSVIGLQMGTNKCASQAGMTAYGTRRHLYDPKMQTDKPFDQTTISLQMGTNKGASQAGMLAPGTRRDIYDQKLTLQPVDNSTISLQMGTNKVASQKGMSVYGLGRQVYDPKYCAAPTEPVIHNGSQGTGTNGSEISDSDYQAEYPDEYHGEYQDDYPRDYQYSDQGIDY
# UniProt Q15181, sequence (Q15181 whole entry, looked up): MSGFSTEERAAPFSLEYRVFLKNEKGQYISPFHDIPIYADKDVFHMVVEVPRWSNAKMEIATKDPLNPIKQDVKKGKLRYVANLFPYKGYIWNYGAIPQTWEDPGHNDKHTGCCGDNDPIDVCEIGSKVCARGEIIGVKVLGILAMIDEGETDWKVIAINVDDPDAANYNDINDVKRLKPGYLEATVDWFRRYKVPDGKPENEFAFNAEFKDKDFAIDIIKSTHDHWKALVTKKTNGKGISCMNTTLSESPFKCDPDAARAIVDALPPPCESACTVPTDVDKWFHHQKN
# UniProt Q14C86, sequence (Q14C86 whole entry, looked up): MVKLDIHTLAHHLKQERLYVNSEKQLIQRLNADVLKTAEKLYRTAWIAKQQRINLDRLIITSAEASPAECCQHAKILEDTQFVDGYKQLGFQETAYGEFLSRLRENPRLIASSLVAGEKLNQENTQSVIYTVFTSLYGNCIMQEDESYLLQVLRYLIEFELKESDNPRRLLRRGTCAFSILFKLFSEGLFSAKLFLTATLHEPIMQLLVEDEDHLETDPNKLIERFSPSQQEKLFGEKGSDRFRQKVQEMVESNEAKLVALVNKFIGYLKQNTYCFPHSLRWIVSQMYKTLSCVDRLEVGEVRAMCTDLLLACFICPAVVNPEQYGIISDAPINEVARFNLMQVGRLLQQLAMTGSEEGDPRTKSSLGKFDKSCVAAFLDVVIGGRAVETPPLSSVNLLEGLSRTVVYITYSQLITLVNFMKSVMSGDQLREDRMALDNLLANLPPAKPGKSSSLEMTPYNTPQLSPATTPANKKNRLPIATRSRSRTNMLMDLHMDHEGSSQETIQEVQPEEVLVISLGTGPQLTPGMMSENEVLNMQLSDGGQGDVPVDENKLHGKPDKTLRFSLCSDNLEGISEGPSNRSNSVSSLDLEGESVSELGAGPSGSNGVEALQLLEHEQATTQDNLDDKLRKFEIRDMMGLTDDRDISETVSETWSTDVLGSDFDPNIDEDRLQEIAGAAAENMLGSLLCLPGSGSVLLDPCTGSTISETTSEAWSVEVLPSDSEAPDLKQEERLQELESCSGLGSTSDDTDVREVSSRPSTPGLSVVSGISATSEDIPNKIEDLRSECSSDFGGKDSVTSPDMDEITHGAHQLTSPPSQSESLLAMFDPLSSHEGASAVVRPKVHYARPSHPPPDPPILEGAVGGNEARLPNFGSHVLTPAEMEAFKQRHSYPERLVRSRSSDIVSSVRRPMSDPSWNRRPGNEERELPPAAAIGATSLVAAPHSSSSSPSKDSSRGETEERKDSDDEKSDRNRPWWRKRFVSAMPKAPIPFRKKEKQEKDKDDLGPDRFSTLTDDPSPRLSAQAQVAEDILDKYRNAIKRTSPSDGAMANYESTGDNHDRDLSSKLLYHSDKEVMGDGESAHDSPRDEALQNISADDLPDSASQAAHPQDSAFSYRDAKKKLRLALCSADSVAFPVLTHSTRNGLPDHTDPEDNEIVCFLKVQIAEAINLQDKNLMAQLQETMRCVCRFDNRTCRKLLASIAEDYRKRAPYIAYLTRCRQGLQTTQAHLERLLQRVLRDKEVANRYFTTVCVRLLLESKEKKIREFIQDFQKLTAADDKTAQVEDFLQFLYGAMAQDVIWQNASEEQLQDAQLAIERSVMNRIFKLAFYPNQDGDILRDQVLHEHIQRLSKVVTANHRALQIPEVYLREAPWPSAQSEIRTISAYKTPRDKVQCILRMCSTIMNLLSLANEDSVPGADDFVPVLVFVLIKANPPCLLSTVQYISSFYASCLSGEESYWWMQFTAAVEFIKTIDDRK
# UniProt Q14566, sequence (Q14566 whole entry, looked up): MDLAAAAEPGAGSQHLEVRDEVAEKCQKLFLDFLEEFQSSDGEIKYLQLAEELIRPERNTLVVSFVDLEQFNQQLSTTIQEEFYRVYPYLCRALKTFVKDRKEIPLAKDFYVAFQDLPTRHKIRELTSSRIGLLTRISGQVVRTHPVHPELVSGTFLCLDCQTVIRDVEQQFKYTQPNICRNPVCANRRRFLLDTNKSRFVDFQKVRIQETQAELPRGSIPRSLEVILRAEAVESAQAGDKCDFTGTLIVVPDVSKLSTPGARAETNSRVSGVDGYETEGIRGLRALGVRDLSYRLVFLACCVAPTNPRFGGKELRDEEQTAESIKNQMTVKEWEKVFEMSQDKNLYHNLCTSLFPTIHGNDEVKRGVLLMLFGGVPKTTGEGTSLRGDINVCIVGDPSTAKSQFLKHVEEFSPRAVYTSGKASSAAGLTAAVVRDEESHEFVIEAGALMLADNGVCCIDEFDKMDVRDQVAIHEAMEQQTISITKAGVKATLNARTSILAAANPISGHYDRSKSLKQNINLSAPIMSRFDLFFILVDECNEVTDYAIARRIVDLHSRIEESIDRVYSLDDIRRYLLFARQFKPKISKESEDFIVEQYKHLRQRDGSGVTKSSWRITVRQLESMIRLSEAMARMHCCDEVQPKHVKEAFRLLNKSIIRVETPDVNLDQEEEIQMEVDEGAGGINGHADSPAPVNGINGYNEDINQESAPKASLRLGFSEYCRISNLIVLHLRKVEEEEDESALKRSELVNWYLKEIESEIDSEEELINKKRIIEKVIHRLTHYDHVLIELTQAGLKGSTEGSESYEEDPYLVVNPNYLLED
# UniProt Q00839, sequence (Q00839 whole entry, looked up): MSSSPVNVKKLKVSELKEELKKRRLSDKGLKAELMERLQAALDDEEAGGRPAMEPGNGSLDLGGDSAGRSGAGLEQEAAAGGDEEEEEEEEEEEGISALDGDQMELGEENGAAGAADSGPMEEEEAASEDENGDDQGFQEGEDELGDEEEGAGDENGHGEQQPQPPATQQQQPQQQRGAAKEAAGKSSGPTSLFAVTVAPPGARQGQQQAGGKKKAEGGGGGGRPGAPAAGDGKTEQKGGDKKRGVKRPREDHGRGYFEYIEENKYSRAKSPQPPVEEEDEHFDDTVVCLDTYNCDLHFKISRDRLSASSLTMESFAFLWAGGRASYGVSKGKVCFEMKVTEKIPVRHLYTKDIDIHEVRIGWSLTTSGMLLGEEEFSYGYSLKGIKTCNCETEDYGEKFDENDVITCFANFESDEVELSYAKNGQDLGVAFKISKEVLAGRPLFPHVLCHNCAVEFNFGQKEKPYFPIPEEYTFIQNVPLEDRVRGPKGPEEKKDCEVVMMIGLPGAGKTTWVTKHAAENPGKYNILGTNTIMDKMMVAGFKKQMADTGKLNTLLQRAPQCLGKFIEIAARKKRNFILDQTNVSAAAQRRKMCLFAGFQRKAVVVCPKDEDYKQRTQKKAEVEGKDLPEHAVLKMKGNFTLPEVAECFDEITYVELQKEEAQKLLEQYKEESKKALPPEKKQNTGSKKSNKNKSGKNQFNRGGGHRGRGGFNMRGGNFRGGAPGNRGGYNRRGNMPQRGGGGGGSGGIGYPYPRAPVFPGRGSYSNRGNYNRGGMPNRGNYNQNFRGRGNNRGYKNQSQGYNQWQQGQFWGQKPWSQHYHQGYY
# UniProt Q2NL82, sequence (Q2NL82 whole entry, looked up): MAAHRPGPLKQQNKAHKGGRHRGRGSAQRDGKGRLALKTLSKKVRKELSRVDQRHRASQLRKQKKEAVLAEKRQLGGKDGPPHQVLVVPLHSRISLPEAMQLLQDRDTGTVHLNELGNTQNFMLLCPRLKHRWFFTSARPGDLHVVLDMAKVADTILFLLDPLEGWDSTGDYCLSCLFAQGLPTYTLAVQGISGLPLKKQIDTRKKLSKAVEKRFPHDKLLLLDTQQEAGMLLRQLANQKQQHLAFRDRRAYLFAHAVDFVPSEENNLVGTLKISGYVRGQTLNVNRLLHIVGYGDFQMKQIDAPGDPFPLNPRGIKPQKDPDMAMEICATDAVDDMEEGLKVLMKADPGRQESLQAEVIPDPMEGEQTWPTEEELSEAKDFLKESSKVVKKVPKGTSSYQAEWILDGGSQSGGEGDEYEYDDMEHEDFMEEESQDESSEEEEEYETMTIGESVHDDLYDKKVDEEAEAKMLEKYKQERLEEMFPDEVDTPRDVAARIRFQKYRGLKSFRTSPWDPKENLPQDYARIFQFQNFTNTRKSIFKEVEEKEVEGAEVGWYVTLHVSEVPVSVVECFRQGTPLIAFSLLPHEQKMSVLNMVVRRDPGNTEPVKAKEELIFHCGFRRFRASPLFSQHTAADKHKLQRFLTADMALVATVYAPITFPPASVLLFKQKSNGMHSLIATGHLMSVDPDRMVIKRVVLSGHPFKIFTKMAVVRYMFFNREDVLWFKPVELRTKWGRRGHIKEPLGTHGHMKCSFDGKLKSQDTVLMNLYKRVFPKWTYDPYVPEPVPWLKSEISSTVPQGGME
row,Target,log2 ratio of iodoacetamide-alkyne labeling
1,HNRNPU C497 (UniProt Q00839),0.211
2,TARBP1 C483 (UniProt Q13395),1.21 (active)
3,SEC24C C433 (UniProt P53992),1.1 (active)
4,PDS5A C581 (UniProt Q29RF7),0.744
5,HCCS C66 (UniProt P53701),0.724
6,AP1B1 C129 (UniProt Q10567),0.414
7,HK2 C158 (UniProt P52789),0.246
8,GAPVD1 C568 (UniProt Q14C86),0.475
9,CNN3 C173 (UniProt Q15417),1.01 (active)
10,NUP107 C78 (UniProt P57740),0.705
11,DYNC1H1 C4510 (UniProt Q14204),0.182
12,LGALS3BP C489 (UniProt Q08380),1.72 (active)
13,PPP5C C452 (UniProt P53041),0.0827
14,MCM6 C242 (UniProt Q14566),0.192
15,BPTF C1357 (UniProt Q12830),0.53
16,PPA1 C114 (UniProt Q15181),-0.223
17,UniProt Q12905_C271,0.137
18,TSR1 C329 (UniProt Q2NL82),0.425

row,Target,log2 ratio of iodoacetamide-alkyne labeling
1,SQSTM1 C113 (UniProt Q13501),1.2 (active)
2,CMC4 C12 (UniProt P56277),1.14 (active)
3,UniProt Q00341_C948,0.167
4,UniProt P62330_C155,0.452
5,GRB2 C32 (UniProt P62993),0.167
6,RPS27A C144 (UniProt P62979),-0.175
7,RRP12 C31 (UniProt Q5JTH9),1.26 (active)
8,UniProt P62273_C39,0.0855
9,DYNC1H1 C3147 (UniProt Q14204),0.433
10,UniProt P98164_C4047,0.464
11,NUP98 C1027 (UniProt P52948),0.378
12,P86790_C358 (UniProt P86791+P86790),0.213
13,ESPL1 C1369 (UniProt Q14674),0.218
14,DST C7524 (UniProt Q03001),0.174
15,GOLGA2 C794 (UniProt Q08379),1.07 (active)
16,UniProt Q5MNZ6_C6,0.235
17,COPB1 C248 (UniProt P53618),-0.00654

# — the supplement of paper PMC11006884
